We go through 17 compounds from PubChem BioAssay (Tox21).

For assay [1], the target named is Acetylcholinesterase (Homo sapiens) (UniProt P22303). Description: Acetylcholinesterase (AChE) small molecule antagonists: colormetric cell-based qHTS assay (AID 1347395; calls by dose curve; also: nearly all actives have a fitted effect of over 30% in size; also: potency is read from the fitted curve at half-maximal effect). In short, it runs like this:
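Cells (SH-SY5Y, 2,000 per well) are seeded and left overnight at 37 C. Compound is added for 30 min, then DTNB and acetylthiocholine for a further 90 min at 37 C before absorbance-based thiocholine detection.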

For assay [2] the target is unchanged. Description: Acetylcholinesterase (AChE) small molecule antagonists: enzyme-based qHTS assay (AID 1347397; calls by dose curve; also: nearly all actives have a fitted effect of over 55% in size; also: potency is read from the fitted curve at half-maximal effect). The note with it: Potency: AChE enzyme activity inhibition. Put shortly:
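Recombinant human AChE (50 mU/mL) preincubated with compound 30 min at room temperature; acetylthiocholine plus DTNB then added, and thiocholine formation read colorimetrically after 10 min at room temperature. DMSO served as vehicle control.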

Assay [3] has the same target. Put plainly: Acetylcholinesterase (AChE) small molecule antagonists: fluorescence cell-based qHTS assay (AID 1347398; calls by dose curve; also: nearly all actives have a fitted effect of over 50% in size; also: potency is read from the fitted curve at half-maximal effect). The note with it: Potency: AChE activity. In short, it runs like this:
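SH-SY5Y cells (2000/well), attached overnight, incubated with compound 30 min at 37 C. Acetylthiocholine plus Thiolite Green then added for 40 min at room temperature. Thiocholine fluorescence (Ex/Em 490/520 nm) reports cellular AChE activity.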
For orientation: qHTS replaces the single test concentration by a dilution series.

For assay [4] the target is unchanged. Description: Acetylcholinesterase (AChE) small molecule antagonists: enzyme-based qHTS assay with human liver microsomes (AID 1347399; calls by dose curve; also: nearly all actives have a fitted effect of over 60% in size; also: potency is read from the fitted curve at half-maximal effect). The settings on record: Potency: qHTS inhibition. Put shortly:
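Recombinant human AChE (50 mU/mL in the enzyme mix) and human liver microsomes (0.25 mg/mL final) were preincubated with compound and NADPH (0.25 mg/mL final) for 30 min at 37 C. Acetylthiocholine/DTNB was then added; thiocholine was read colorimetrically after 10 min at room temperature.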

In assay [5] the target is Cytochrome P450 2D6 (Homo sapiens) (UniProt P10635). Description: Cytochrome P450 Family 2 Subfamily D Member 6 (CYP2D6) small molecule antagonists: luciferase reporter qHTS assay (AID 1671196). Also: nearly all actives have a fitted effect of over 50% in size. Also: potency is read from the fitted curve at half-maximal effect. In short, it runs like this:
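Inhibition of CYP2D6 was gauged by loss of luminescence, since light produced tracks the luciferin generated from a proluciferin substrate. A 10 min room-temperature preincubation preceded 1 h NADPH-supported turnover.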
On the technique in general: A reporter such as luciferase makes a cellular process visible.

Assay [6] concerns the target Cytochrome P450 2C19 (Homo sapiens) (UniProt P33261). Put plainly: Cytochrome P450 Family 2 Subfamily C Member 19 (CYP2C19) small molecule antagonists: luciferase reporter qHTS assay (AID 1671197). Also: nearly all actives have a fitted effect of over 65% in size. Also: potency is read from the fitted curve at half-maximal effect. In short, it runs like this:
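Compounds were tested on CYP2C19 activity via proluciferin conversion to luciferin. The 37C, 1 h reaction followed NADPH addition; detection reagent stopped it.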

Assay [7] concerns the target Cytochrome P450 2C9 (Homo sapiens) (UniProt P11712). Description: Cytochrome P450 Family 2 Subfamily C Member 9 (CYP2C9) small molecule antagonists: luciferase reporter qHTS assay (AID 1671198). Also: nearly all actives have a fitted effect of over 50% in size. Also: potency is read from the fitted curve at half-maximal effect. In short, it runs like this:
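P450-Glo proluciferin substrate with CYP2C9 enzyme; 10 min RT preincubation, then NADPH regeneration 1 h at 37C; luciferin detection reagent 20 min RT, luminescence in relative luminescence units.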

Assay [8] deals with Cytochrome P450 1A2 (Homo sapiens) (UniProt P05177). Put plainly: Cytochrome P450 Family 1 Subfamily A Member 2 (CYP1A2) small molecule antagonists: luciferase reporter qHTS assay (AID 1671199). Also: nearly all actives have a fitted effect of over 50% in size. Also: potency is read from the fitted curve at half-maximal effect. Put shortly: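 Signal from luciferin formed by CYP1A2 from a proluciferin substrate is read as luminescence, expressed in relative luminescence units. Compounds sit with enzyme 10 min, NADPH-driven reaction runs 1 h, all at room temperature.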
Sequence of Cytochrome P450 1A2 (Homo sapiens) (P05177 whole entry, looked up): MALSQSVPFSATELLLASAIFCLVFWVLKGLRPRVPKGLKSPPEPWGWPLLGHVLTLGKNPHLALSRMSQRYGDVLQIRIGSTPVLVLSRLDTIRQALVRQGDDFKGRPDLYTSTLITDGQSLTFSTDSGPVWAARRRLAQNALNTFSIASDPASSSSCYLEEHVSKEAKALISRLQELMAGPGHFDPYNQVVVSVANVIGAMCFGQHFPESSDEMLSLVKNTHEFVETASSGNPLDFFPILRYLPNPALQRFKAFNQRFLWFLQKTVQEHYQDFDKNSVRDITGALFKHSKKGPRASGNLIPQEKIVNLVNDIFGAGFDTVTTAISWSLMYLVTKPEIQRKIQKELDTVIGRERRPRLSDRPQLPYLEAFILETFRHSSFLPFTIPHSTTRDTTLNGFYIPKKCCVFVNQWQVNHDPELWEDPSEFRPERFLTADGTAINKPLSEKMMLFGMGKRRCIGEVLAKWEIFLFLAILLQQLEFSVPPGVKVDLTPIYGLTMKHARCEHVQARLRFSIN

Assay [9] has as its target Voltage-gated inwardly rectifying potassium channel KCNH2 (Homo sapiens) (UniProt Q12809). Put plainly: Human Ether-a-go-go-Related Gene (hERG) channel small molecule antagonists: fluorescence cell-based qHTS assay (AID 1671200). In short, it runs like this:
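Fluorescence at 540 nm emission (480 nm excitation) was recorded kinetically for 2 min at 1-second intervals once the thallium-containing stimulus reached cells previously loaded with FluxOR II dye.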

Assay [10] has as its target Cytochrome P450 3A4 (Homo sapiens) (UniProt P08684). Description: Cytochrome P450 Family 3 Subfamily A Member 4 (CYP3A4) small molecule antagonists: luciferase reporter qHTS assay (AID 1671201). Also: nearly all actives have a fitted effect of over 50% in size. Also: potency is read from the fitted curve at half-maximal effect. Put shortly:
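qHTS, 1536-well. CYP3A4 + proluciferin substrate, cpd 10 min RT → NADPH regen 1 h RT → detection reagent 20 min → luminescence (RLU). Ketoconazole positive control.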

Several values for one entry are separate records, joined by “and”; a condition that tells them apart may be missing. Equal entries are not always repeated. Results filed as inconclusive are left out. Where a structure was tested more than once in an assay, its records may differ in their call. Activity calls are given as the source filed them. Unless noted, calls follow the shape of the dose curve; as a rule, active = well fitted curve in the direction sought with a large enough effect in the repeat runs; inconclusive = weak or mixed curves; inactive = no such curve, though single readings can be large; an effect the other way counts as inactive or inconclusive.

Sequence of Cytochrome P450 2C19 (Homo sapiens) (P33261 whole entry, looked up): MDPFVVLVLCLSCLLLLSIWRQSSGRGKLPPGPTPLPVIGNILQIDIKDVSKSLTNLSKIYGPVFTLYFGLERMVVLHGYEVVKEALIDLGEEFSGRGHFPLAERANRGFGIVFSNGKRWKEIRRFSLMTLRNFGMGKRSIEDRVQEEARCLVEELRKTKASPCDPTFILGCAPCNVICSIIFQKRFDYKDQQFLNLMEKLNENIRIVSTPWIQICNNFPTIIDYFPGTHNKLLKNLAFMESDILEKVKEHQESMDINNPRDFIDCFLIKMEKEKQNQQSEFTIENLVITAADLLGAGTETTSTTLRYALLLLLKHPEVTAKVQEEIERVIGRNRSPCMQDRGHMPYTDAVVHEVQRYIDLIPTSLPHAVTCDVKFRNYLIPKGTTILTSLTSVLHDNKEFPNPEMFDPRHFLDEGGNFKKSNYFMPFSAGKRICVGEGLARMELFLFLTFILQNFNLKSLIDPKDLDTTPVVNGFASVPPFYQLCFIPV
Sequence of Cytochrome P450 3A4 (Homo sapiens) (P08684 whole entry, looked up): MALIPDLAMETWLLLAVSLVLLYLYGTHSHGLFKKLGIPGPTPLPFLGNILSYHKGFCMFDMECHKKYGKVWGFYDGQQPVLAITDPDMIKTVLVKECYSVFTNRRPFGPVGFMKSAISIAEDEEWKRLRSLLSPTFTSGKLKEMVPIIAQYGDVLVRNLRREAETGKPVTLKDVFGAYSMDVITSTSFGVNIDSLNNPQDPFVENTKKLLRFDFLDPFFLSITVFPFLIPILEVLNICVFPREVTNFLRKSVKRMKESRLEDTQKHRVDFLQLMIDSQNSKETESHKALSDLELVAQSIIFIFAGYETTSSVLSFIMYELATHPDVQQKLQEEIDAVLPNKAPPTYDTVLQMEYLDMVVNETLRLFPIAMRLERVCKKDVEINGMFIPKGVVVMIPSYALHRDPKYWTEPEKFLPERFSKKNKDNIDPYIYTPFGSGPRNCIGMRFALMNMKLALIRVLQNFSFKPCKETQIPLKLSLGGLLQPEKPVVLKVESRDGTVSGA
Sequence of Acetylcholinesterase (Homo sapiens) (P22303 whole entry, looked up): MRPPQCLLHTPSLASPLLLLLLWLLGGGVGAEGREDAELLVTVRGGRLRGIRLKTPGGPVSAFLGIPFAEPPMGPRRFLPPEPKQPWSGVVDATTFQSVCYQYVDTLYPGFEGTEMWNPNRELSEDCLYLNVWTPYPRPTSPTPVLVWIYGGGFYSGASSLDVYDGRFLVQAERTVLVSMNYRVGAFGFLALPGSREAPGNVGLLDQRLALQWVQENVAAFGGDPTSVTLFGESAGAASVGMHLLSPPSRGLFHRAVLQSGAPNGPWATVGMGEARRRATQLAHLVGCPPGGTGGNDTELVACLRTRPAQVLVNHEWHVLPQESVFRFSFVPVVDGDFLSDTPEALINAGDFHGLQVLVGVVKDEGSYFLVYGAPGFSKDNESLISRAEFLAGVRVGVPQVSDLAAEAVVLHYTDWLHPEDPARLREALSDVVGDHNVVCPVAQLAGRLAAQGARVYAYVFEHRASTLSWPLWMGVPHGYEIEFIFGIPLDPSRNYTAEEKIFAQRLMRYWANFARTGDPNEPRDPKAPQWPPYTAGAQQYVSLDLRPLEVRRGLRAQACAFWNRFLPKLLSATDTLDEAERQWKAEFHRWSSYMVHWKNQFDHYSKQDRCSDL
Sequence of Cytochrome P450 2C9 (Homo sapiens) (P11712 whole entry, looked up): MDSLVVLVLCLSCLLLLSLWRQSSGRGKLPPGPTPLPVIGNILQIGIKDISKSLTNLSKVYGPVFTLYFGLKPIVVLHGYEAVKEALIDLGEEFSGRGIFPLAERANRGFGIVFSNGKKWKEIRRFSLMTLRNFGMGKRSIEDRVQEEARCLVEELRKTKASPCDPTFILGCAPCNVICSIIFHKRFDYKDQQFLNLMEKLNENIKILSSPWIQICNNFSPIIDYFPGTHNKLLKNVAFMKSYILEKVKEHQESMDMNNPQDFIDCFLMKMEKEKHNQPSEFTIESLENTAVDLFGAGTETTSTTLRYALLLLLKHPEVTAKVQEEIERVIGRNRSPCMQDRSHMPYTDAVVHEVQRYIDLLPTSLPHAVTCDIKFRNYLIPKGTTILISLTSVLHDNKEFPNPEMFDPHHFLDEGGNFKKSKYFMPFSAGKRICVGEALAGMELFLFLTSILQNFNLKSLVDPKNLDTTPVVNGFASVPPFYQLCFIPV
Sequence of Voltage-gated inwardly rectifying potassium channel KCNH2 (Homo sapiens) (Q12809 whole entry, looked up): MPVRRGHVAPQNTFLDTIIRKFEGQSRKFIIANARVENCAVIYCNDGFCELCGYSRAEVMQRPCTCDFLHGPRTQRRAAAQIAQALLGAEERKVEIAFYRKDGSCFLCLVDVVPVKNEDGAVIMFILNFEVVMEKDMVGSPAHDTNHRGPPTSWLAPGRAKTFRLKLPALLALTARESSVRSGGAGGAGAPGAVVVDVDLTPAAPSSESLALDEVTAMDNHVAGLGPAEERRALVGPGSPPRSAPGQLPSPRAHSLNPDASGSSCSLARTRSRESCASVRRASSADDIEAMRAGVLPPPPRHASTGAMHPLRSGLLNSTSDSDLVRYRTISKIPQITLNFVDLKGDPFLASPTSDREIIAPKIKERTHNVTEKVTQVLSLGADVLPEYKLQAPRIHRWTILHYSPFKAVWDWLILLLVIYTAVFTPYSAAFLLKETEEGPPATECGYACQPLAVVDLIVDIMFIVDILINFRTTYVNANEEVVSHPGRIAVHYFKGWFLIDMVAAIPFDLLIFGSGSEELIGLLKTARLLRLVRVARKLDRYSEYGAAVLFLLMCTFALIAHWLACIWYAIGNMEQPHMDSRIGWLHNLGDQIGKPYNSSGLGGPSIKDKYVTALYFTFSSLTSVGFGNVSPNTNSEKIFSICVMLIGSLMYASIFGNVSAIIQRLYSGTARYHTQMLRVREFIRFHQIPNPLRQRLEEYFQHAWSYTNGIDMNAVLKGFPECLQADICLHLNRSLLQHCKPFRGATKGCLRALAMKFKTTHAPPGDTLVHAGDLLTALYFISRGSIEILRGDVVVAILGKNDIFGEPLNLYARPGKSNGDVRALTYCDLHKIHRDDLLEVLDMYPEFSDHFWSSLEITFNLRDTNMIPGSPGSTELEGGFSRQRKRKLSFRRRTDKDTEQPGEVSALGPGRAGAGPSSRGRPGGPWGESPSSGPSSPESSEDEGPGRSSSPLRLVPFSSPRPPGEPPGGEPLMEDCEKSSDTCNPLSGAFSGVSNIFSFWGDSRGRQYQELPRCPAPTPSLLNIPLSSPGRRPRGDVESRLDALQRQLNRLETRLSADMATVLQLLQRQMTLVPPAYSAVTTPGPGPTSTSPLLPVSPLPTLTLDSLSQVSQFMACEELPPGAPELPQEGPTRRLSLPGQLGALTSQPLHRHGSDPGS
Sequence of Cytochrome P450 2D6 (Homo sapiens) (P10635 whole entry, looked up): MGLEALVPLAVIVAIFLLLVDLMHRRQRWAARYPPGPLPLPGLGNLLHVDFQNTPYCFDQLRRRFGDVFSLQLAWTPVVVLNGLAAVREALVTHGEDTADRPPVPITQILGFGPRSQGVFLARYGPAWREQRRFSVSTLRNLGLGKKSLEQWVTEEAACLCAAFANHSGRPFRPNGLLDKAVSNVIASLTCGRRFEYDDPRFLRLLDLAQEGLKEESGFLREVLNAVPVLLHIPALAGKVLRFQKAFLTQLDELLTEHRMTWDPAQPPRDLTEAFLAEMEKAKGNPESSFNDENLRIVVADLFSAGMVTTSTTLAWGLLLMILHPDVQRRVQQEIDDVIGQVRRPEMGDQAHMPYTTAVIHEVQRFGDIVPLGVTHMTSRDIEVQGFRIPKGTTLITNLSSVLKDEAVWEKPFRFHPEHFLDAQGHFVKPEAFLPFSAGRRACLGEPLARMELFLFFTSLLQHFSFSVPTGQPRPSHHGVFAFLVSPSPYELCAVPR

In the case of `Nc1ccc(Cl)c(Cl)c1`, the Potency result in assay [1], in [2], in [3], in assay [4], in assay [5] and in assay [6] was “inactive” in each case. Also, in [9], the Potency entry is “inactive”. Also, the Potency in [7] was 36.4 µM (active) and 35.6 µM (active); in [8] it was 40.9 µM (active) and 35.6 µM (active); in [10] it was 32.5 µM (active).
Take `Oc1cc(Cl)ccc1Cl`: the Potency entry in assay [1], in [2], in assay [3], in assay [4], in assay [5] and in assay [6] was “inactive” throughout. Also, the Potency entry in assay [7], in assay [9] and in assay [10] was “inactive” each time. Moreover, the Potency in [8] is 36.6 µM (active) and 31.7 µM (active).
In the case of `CCN(CC)N=O`, the Potency entry in assay [1], in [2], in assay [3], in assay [4], in [5] and in assay [7] was “inactive” each time. The Potency entry in assay [8], in assay [9] and in assay [10] was “inactive” each time. Also, the Potency in [6] is 22.6 µM (active).
Regarding `COC(=O)c1sccc1S(=O)(=O)NC(=O)Nc1nc(C)nc(OC)n1`, the Potency result in assay [1], in assay [2], in [3], in assay [4], in [5] and in [7] was “inactive” each time. For the same compound, the Potency entry in assay [8], in assay [9] and in assay [10] was “inactive” each time. In addition, in [6], the Potency is 81.3 µM (active).
On to `CCCCCCCCCCCOC(=O)c1ccccc1C(=O)OCCCCCCCCCCC`, for which the Potency entry in assay [1], in assay [2], in assay [3], in [4], in [5] and in [6] was “inactive” throughout. Also, the Potency entry in [7], in [8], in [9] and in assay [10] was “inactive” in each case.
In the case of `CNC(=O)Oc1cccc2c1OC(C)(C)O2`, the Potency in [1] was 1.04 µM (active) and 399 nM (active); in [2] it was 1.65 µM (active) and 356 nM (active); in assay [3] it was 826 nM (active) and 224 nM (active); in assay [4] it was 10.4 µM (active) and 5.03 µM (active); in assay [6], 36.9 µM (active) and 71 µM (active); in assay [8], 35.6 µM (active). The Potency result in assay [5], in assay [9] and in assay [10] was “inactive” each time.
Regarding `C=CCc1ccc2c(c1)OCO2`, the Potency entry in assay [1], in assay [2], in assay [3], in assay [4], in [5] and in [6] was “inactive” each time. Moreover, the Potency entry in assay [7] and in assay [10] was “inactive” in each case. For the same compound, the Potency in assay [8] was 28.3 µM (active).
`O=C(O)C(F)(F)C(F)(F)C(F)(F)C(F)(F)C(F)(F)C(F)(F)C(F)(F)F`: the Potency result in assay [1], in assay [2], in assay [3], in [4], in assay [5] and in assay [8] was “inactive” each time. For the same compound, the Potency result in assay [10] was “inactive”. The Potency in [6] is 79.6 µM (active) and inactive; in assay [7], 1.78 µM (active) and 2.51 µM (active).
As to `Oc1c(Cl)c(Cl)c(Cl)c(Cl)c1Cl`, the Potency result in assay [1], in assay [2], in assay [3], in assay [4], in assay [9] and in [10] was “inactive” in each case. For the same compound, the Potency entry in [5] is “inactive and 796 nM (active)”; in [6], 34.9 µM (active) and 15.9 µM (active) and inactive; in assay [8], 62 µM (active) and 35.5 µM (active) and 79.6 µM (active).
As to `C=C(C)[C@H]1Cc2c(ccc3c2O[C@@H]2COc4cc(OC)c(OC)cc4[C@@H]2C3=O)O1`, the Potency entry in assay [1], in assay [2], in assay [3], in [4] and in assay [8] was “inactive” throughout. In addition, the Potency result was “inactive and 38.9 µM (active)” in [5]; 5.09 µM (active) and 6.33 µM (active) and 9.77 µM (active) in assay [7].
With `O=[N+]([O-])c1cccc2ccccc12`, the Potency result in assay [1], in [2], in [3], in [4], in assay [5] and in assay [6] was “inactive” each time. The Potency result in assay [7] and in assay [10] was “inactive” in each case. For the same compound, the Potency in assay [8] is 3.17 µM (active) and 3.99 µM (active).
As for `c1ccc(P(c2ccccc2)c2ccccc2)cc1`, the Potency result in [1], in assay [2], in assay [3], in [4], in [8] and in [10] was “inactive” each time. Also, the Potency in [6] is 10.2 µM (active) and 7.1 µM (active); in assay [7], 12.9 µM (active) and 7.96 µM (active).
For `O=Cc1ccco1`, the Potency result in assay [1], in [2], in [3], in assay [4], in assay [5] and in [6] was “inactive” each time. For the same compound, the Potency entry in assay [7], in assay [8] and in assay [10] was “inactive” throughout.
Take `CN(C)c1ccc(C(=O)c2ccc(N(C)C)cc2)cc1`: the Potency entry in assay [2], in [3] and in assay [4] was “inactive” throughout. The Potency entry was “inactive and 35.6 µM (active)” in assay [5]; 8.85 µM (active) and 8.94 µM (active) in [6]; 31.7 µM (active) in [7]; 17.7 µM (active) and 14.2 µM (active) in assay [8].
Turning to `c1ccc(-c2cccc(-c3ccccc3)c2)cc1`, the Potency entry in assay [2], in assay [3], in [4], in assay [5], in assay [9] and in [10] was “inactive” each time. Further, the Potency is 20.2 µM (active) and 8.94 µM (active) in assay [6]; 28.6 µM (active) and 31.7 µM (active) in assay [7]; 5.7 µM (active) and 5.64 µM (active) in assay [8].
With `CCCCNC(=O)n1c(NC(=O)OC)nc2ccccc21`, the Potency result in assay [1], in assay [2], in [3], in assay [4], in [5] and in [9] was “inactive” each time. The Potency entry in [10] is “inactive”. Moreover, the Potency in assay [6] is 79.3 µM (active); in assay [8] it was 25.1 µM (active) and 28.3 µM (active).
On to `CCOCN(C(=O)CCl)c1c(C)cccc1CC`, for which the Potency in [1] was 33.6 µM (active) and inactive; in assay [6] it was 9.47 µM (active) and 15.9 µM (active); in assay [7] it was 30 µM (active) and 39.9 µM (active); in [8] it was 33.6 µM (active) and inactive. In addition, the Potency entry in assay [2], in [3], in assay [4], in assay [5] and in [10] was “inactive” throughout.
